# Experimental data reported in PubChem BioAssay (NCATS).
# Values joined by “and” are separate entries in the source; they are usually repeats but may differ in a detail not shown here. Identical values can stand only once. Results filed as inconclusive are left out. A call without a number means that no potency is given here. Active and inactive are the calls of the source. Unless noted, calls follow the shape of the dose curve; as a rule, active = well fitted curve in the direction sought with a large enough effect; inconclusive = small, poorly fitted or top-dose-only effect, or another doubt; inactive = no such curve, though single readings can be large; an effect the other way counts as inactive or inconclusive.
# Tests used:
# [1] = qHTS drug screen for cell cycle checkpoint inhibitors in PARPi-resistant BRCA-mutant ovarian cancer cell lines. (AID 1963452; calls by dose curve); conditions: PEO1/OlaR viability, CellTiter-Glo luminescence, 96 h, stronger effect = lower value
# Method in brief: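 PEO1, PEO4 and PEO1/OlaR ovarian cancer cells, 600 per well, exposed 96 h at 37C to a dilution series. Viability read by CellTiter-Glo luminescence, normalized to DMSO and empty wells; activity summarized as Z-AUC.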
# [2] = AP1 Signaling Pathway (AID 357; active = well fitted curve in either direction with a large enough effect, not every such curve was filed as active;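 also: ME-180 reporter cells stimulated with EGF at its EC50 level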); conditions: ME-180 AP-1-bla reporter, EGF-induced, beta-lactamase ratio, 5 h; at 7.69 µM (top of the series) unless noted
# Method in brief: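 In this screen, ME-180 cells in Opti-MEM with 0.5% dialyzed FBS received EC50 EGF and compound titrations for 5 h. AP-1 reporter beta-lactamase was detected via CCF4 ratio, giving AC50 for positive and negative modulators.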
# [3] = target: Cytochrome P450 1A2 (Homo sapiens) (UniProt P05177); assay: p450-cyp1a2 (AID 410; calls by dose curve; also: potency is read from the fitted curve at half-maximal effect)
# Chain of Cytochrome P450 1A2 (Homo sapiens) (P05177 whole entry, looked up): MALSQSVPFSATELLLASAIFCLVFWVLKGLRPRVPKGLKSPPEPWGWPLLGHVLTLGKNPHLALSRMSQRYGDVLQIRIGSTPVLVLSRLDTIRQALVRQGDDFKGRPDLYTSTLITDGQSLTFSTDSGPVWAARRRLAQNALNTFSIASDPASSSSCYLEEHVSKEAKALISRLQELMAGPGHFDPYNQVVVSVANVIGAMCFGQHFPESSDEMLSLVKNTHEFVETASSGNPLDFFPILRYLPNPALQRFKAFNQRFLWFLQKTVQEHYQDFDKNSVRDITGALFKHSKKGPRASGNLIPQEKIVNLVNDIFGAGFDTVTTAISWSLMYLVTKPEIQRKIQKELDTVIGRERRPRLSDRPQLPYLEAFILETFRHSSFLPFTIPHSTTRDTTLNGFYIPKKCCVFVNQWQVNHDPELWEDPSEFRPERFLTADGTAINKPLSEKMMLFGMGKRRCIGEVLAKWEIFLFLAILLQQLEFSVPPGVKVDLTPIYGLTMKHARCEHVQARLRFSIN
# Method in brief: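 Human CYP1A2 (20nM) demethylated Luciferin-ME at its Km (100uM) in 100mM KPO4. After 10 min compound preincubation, NADPH regeneration ran the reaction 60 min at room temperature. Luciferin was read by luminescence, normalized to 57 uM furafylline.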
# [4] = NFAT Signaling Pathway (AID 444; active = well fitted curve in either direction with a large enough effect, not every such curve was filed as active;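 also: carbachol stimulus at about its EC50 of 1 µM final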); conditions: Jurkat NFAT-bla M1, carbachol, beta-lactamase ratio, 5 h; at 7.69 µM (top of the series) unless noted
# Method in brief: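 Jurkat cells with NFAT-driven β-lactamase reporter and co-expressed M1 receptor, stimulated with carbachol (final 1 uM, ~EC50), compound titration, 5 h at 37 °C. CCF4 loaded 1 h at RT; 460/530 nm ratio gave %activity and AC50.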
# [5] = Stat Signaling Pathway (AID 446; active = well fitted curve in either direction with a large enough effect, not every such curve was filed as active;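 also: ME-180 cervical cancer cells given 40 pM IL-6 alongside compound; SIE-controlled beta-lactamase reporter measured as 460/530 nm FRET emission ratio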); conditions: ME-180 SIE beta-lactamase reporter, IL-6 stimulated, 5 h; at 7.69 µM (top of the series) unless noted
# Method in brief: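 ME-180 SIE-bla cells; overnight plating; cpd + IL-6 40 pM, 5 h, 37 C; LiveBLAzer 2.5 h RT; 460/530 nm emission ratio. Normalized to 300 pM IL-6 and 125 nM JAK inhibitor controls.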
# [6] = target: 3',5'-cyclic-AMP phosphodiesterase 4B (Homo sapiens) (UniProt Q07343); assay: qHTS Assay for Inhibitors of PDE-IV (AID 607; active = well fitted activation curve with a large enough effect in the main read-out, with a control signal flat, not every such curve was filed as active)
# Chain of 3',5'-cyclic-AMP phosphodiesterase 4B (Homo sapiens) (Q07343 whole entry, looked up): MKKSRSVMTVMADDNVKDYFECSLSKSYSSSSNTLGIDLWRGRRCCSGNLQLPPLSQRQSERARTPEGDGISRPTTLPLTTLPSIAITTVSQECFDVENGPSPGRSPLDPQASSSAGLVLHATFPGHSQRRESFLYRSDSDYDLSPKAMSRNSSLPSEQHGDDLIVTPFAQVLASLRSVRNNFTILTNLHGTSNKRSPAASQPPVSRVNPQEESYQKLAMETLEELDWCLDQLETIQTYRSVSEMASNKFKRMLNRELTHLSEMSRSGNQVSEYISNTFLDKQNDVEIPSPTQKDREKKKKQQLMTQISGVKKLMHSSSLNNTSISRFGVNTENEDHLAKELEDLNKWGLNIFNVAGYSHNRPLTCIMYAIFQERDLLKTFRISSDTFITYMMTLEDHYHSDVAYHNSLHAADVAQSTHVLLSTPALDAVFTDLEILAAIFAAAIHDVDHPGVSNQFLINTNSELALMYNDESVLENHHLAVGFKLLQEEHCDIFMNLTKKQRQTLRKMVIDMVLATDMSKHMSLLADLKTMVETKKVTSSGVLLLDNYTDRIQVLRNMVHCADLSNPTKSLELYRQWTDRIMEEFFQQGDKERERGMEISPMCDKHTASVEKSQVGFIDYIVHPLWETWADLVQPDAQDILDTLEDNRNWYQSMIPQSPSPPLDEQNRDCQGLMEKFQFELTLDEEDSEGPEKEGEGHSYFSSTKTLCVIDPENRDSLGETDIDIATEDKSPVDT
# Method in brief: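 ACTOne HEK293 cells carry a modified cAMP-gated CNG channel and express endogenous PDE4; plated 1000 cells/well, compounds up to 22.9 uM final. Membrane-potential dye fluorescence (ex 535/em 590) was read; parental cells received 10 uM forskolin + 100 uM RO 20-1724.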
# [7] = target: Guanine nucleotide-binding protein G(i) subunit alpha-1 (Homo sapiens) (UniProt P63096); assay: qHTS Assay for Inhibitors of RGS12 GoLoco Motif Activity (Green Fluorophore) (AID 879);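 also: negative values mean loss of peptide binding seen as reduced polarization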
# Chain of Guanine nucleotide-binding protein G(i) subunit alpha-1 (Homo sapiens) (P63096 whole entry, looked up): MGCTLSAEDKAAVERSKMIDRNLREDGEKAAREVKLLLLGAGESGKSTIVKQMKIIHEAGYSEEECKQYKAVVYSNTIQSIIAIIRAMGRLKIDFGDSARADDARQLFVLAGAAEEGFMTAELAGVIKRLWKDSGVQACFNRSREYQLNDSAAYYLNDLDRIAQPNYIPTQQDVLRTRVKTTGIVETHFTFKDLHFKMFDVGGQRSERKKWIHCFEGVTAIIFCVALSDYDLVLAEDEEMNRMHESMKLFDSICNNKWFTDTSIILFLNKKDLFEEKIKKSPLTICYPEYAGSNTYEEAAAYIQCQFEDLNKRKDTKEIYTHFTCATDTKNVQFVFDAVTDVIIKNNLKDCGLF
# Method in brief: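 Fluorescence polarization assay: 50 nM Gαi1 with 10 nM FITC-labeled RGS12 GoLoco peptide in 10 mM Tris pH 7.5, 150 mM NaCl, 0.1 mM GDP, 0.05% NP40, 10 min at room temperature with compound.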
# [8] = target: Muscarinic acetylcholine receptor M1 (Rattus norvegicus) (UniProt P08482); assay: qHTS Assay for Antagonists of Acetylcholine Muscarinic M1 Receptor: Measurement of IP-One Response (AID 944); also: nearly all actives have a fitted effect of over 75% in size
# Chain of Muscarinic acetylcholine receptor M1 (Rattus norvegicus) (P08482 whole entry, looked up): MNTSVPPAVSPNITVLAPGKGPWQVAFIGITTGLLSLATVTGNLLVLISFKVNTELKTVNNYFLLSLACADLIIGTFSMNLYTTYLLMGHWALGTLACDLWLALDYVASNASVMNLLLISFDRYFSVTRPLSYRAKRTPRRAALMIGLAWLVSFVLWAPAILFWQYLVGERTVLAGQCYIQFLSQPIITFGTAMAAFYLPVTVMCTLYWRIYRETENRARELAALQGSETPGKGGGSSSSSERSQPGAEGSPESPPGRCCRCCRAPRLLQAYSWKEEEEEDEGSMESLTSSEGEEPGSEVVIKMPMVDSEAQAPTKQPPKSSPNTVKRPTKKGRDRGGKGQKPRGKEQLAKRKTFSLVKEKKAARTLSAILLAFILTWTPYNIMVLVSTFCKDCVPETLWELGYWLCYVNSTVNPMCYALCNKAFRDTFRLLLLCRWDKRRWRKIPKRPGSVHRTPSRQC
# Method in brief: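 CHO cells expressing rat M1 receptor, recovered overnight, were pre-incubated 10 min with compound, then stimulated 30 min with carbachol at EC80 (200 nM) in LiCl-containing buffer, pH 7.4. IP1 accumulation was read by HTRF (620/665 nm).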
# [9] = target: Pyruvate kinase (Leishmania mexicana) (UniProt Q27686); assay: qHTS Validation Assay for Inhibitors of Leishmania Mexicana Pyruvate Kinase (AID 945)
# Chain of Pyruvate kinase (Leishmania mexicana) (Q27686 2-499 E452W): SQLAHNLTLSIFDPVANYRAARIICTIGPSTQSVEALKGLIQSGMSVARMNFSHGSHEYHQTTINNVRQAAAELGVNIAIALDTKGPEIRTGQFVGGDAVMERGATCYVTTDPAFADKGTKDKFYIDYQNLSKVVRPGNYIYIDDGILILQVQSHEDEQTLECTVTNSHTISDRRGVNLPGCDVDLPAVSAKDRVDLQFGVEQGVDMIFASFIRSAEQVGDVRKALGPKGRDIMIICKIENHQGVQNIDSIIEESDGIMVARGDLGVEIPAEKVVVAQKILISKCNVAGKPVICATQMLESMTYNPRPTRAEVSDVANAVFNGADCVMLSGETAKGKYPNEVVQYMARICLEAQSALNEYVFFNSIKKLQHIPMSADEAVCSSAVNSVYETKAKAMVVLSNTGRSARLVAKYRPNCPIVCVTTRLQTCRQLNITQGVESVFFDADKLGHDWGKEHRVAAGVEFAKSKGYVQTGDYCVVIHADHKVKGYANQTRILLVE
# Method in brief: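 Luminescent ATP detection (PKLight) after a 1 h room-temperature reaction of 0.2 nM LmPYK E451W mutant with 0.5 mM PEP and 0.1 mM ADP at pH 7.2. Activity is normalized to DMSO-only control wells.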
# [10] = target: Pyruvate kinase PKM (Homo sapiens) (UniProt P14618); assay: qHTS Assay for Activators of Human Muscle Pyruvate Kinase (AID 954; active = well fitted curve in the direction sought with a large enough effect, not every such curve was filed as active)
# Chain of Pyruvate kinase PKM (Homo sapiens) (P14618 whole entry, looked up): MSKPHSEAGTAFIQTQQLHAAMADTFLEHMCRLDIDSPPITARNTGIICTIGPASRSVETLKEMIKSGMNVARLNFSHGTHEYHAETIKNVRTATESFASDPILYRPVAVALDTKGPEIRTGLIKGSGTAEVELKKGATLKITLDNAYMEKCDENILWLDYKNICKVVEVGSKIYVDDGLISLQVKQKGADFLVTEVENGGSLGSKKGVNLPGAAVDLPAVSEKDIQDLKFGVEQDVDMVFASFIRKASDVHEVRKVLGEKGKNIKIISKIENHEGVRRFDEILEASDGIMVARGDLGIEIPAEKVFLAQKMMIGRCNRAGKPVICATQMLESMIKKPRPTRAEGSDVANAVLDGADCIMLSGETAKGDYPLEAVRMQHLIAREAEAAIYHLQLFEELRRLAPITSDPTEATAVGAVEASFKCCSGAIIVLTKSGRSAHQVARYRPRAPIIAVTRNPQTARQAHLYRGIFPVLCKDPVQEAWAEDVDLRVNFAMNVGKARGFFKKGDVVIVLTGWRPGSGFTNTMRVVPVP
# Method in brief: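 Luminescence from a luciferase ATP-detection/stop reagent reported PKM2 activity. Reactions contained 0.1 nM purified human enzyme, 0.5 mM PEP, 0.1 mM ADP and 7 mM MgCl2 at pH 7.2, run 1 h at RT.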
# [11] = target: Alpha-galactosidase A (Homo sapiens) (UniProt P06280); assay: Counterscreen for Glucocerebrosidase Inhibitors: qHTS Assay for Human alpha-Galactosidase at pH 4.5 (AID 992)
# Chain of Alpha-galactosidase A (Homo sapiens) (P06280 whole entry, looked up): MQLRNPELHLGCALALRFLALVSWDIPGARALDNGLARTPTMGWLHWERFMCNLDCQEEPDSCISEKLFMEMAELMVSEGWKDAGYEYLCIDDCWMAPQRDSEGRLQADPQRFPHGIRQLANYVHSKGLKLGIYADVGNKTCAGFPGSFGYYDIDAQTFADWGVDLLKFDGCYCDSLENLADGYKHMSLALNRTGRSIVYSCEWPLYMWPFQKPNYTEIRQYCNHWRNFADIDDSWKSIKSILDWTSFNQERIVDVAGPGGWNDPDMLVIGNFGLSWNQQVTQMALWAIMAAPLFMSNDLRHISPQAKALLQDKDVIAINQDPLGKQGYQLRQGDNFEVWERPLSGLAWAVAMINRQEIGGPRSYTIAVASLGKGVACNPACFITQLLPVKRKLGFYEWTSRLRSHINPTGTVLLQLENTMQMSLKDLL
# Method in brief: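 Enzyme at 2 nM final was combined with compound (0.7 nM to 77 uM) and 80 uM 4-methylumbelliferyl alpha-D-galactopyranoside in 50 mM citric acid, 0.005% Tween-20, pH 4.5. After 20 min at room temperature, fluorescence was read (Ex 365/Em 440 nm); AC50 came from Hill fits.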
# [12] = target: alpha-glucosidase (Oryza sativa, rice) (UniProt Q653V4); assay: Counterscreen for Glucocerebrosidase Inhibitors: qHTS Assay for Rice alpha-Glucosidase at pH 5.0 (AID 997)
# Method in brief: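 Rice alpha-glucosidase (4 nM final) with 400 uM 4-methylumbelliferyl-alpha-D-glucopyranoside in citrate buffer pH 5.0, 20 min at room temperature, stopped at pH 10; fluorescence 365/440 nm, compounds 0.7 nM–77 uM, AC50 from Hill fits.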
# [13] = qHTS for differential inhibitors of proliferation of Plasmodium falciparum line 7G8 (AID 1815);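 also: parasite growth measured after three days of incubation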; also: potency is read from the fitted curve at half-maximal effect
# [14] = qHTS for differential inhibitors of proliferation of Plasmodium falciparum line GB4 (AID 1816); conditions: Potency: Plasmodium falciparum GB4 proliferation inhibition;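 also: parasite growth measured after 72 h incubation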; also: potency is read from the fitted curve at half-maximal effect
# [15] = qHTS for differential inhibitors of proliferation of Plasmodium falciparum line W2 (AID 1883); conditions: Potency: Plasmodium falciparum W2 proliferation inhibition;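 also: parasites grown with compound for 72 h before lysis and staining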; also: potency is read from the fitted curve at half-maximal effect
# [16] = Validation screen for small molecules that induce DNA re-replication in SW480 colon adenocarcinoma cells (AID 504364)
# Method in brief: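 SW480 cells seeded at 250 per well were exposed to compound or DMSO for 48 hr at 37 C, 5% CO2, then stained with Hoechst for 40 min. DNA content per nucleus was imaged (405 nm ex, 500-530 nm em).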
# [17] = qHTS Assay for Modulators of Human Peripheral Myelin Protein 22 (PMP22) Expression/Activity (AID 1967; active = well fitted curve in the direction sought with a large enough effect in the signal ratio; the % refers to the signal ratio)
# Method in brief: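 Mouse MSC80 Schwann cells carrying Pmp22 promoter–green click beetle luciferase plus EF-alpha–red luciferase control, dosed 24 h at 37 °C. Dual-filter luminescence, overlap-corrected; %Activity from green/red ratio normalised to untreated cells, concentration-response curves fitted.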
# [18] = qHTS profiling for inhibitors of Plasmodium falciparum proliferation (AID 504749); also: nearly all actives have a fitted effect of over 60% in size; conditions: P. falciparum in erythrocytes, SYBR Green DNA, 72 h, at 28.7 µM (top of the series)
# Method in brief: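 Readout was DNA-dye fluorescence from lysed cultures, ex 485/em 535 nm. Parasitized red cells had grown 72 h with compound; data scaled between 0.29 uM artemisinin and DMSO wells and corrected using vehicle-only plates.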
# [19] = target: Calcium and integrin-binding protein 1 (Homo sapiens) (UniProt Q99828); assay: Confirmatory qHTS for Identification of Calcium Integrin Binding Protein 1 (CIB1) Competitor (AID 1508617); also: nearly all actives have a fitted effect of over 65% in size
# Chain of Calcium and integrin-binding protein 1 (Homo sapiens) (Q99828 whole entry, looked up): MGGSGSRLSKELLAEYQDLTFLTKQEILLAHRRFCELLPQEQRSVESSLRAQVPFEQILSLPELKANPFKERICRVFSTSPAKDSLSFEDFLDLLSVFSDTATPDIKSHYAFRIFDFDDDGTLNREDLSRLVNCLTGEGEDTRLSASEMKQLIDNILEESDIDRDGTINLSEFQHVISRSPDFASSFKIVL
# Method in brief: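 Fluorescence polarization competition: CIB1-GST (1 uM final) in 5 mM HEPES pH 7.4, 125 mM NaCl, 5 mM CaCl2, 0.01% Tween20 preincubated 15 min RT with compound (up to 114 uM), then FITC-alphaIIb peptide (100 nM) added, 15 min RT.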
# [20] = measured here: PEO1 parental Z-AUC
compound,measurement,setting,value
Cc1c(C(=O)Nc2ccc(Oc3ccnc4[nH]cc(-c5ccccc5)c34)c(F)c2)c(=O)n(-c2ccc(F)cc2)n1C,Z-AUC,[1],0.886 (inactive)
same,Z-AUC,[1]; [20],0.825
same,Z-AUC,[1]; measured here: PEO4 Z-AUC,0.513
NCCNC(=O)c1ccc(Cl)cc1,"activity change, negative = inhibition",[2],-4.17% [at 38 µM] (inactive)
same,Potency,[3],12.6 µM (active) and 10 µM (active)
same,"activity change, negative = inhibition",[4],9.25% [at 38 µM] (inactive)
same,"activity, negative = inhibition",[5],-2.11% [at 38 µM] (inactive)
same,Potency,[6],inactive
same,outcome,[7],inactive
same,Potency,[8],inactive
same,Potency,[9],inactive
same,outcome,[10],inactive
same,outcome,[11],inactive
same,outcome,[12],inactive
same,Potency,[13],inactive
same,Potency,[14],inactive
same,Potency,[15],inactive
same,outcome,[16],inactive
NC(=O)c1cccc2c(NC(CN3CCC3)c3ccc(Cl)c(C(F)(F)F)c3)ncnc12 (configuration not stated),Z-AUC,[1],0.286 (inactive)
same,Z-AUC,[1]; [20],0.149
same,Z-AUC,[1]; measured here: PEO4 Z-AUC,0.205
NC(=O)C1=CN(C2OC(COP(=O)(O)OP(=O)(O)OC[C@H]3O[C@@H](n4cnc5c(N)ncnc54)[C@H](OP(=O)(O)O)[C@H]3O)C(O)C2O)C=CC1 (some centres not stated),Potency,[13],inactive
same,Potency,[14],inactive
same,Potency,[15],inactive
same,outcome,[16],inactive
CCCc1cc(C(=O)N[C@H](Cc2ccc(-c3cccc(OC(F)(F)F)c3)nc2)C(=O)N[C@@H]2CCNC2)sc1C,Z-AUC,[1],-0.805 (inactive)
same,Z-AUC,[1]; [20],-0.801
same,Z-AUC,[1]; measured here: PEO4 Z-AUC,-0.851
CC(=O)[C@@]1(O)CC[C@H]2C3CCC4=CC(=O)CC[C@]4(C)C3CC[C@@]21C (some centres not stated),outcome,[17],inactive
O=C(O)CC[C@H](NC(=O)c1ccccc1C(=O)O)C(=O)O,Potency,[13],inactive
same,Potency,[14],inactive
same,Potency,[15],inactive
same,outcome,[17],inactive
COc1cc(=O)n(C)c2c(OCC(O)C(C)(C)O)cccc12 (configuration not stated),Potency,[13],inactive
same,Potency,[14],inactive
same,Potency,[15],inactive
same,outcome,[17],inactive
Nc1ncnc2c1ncn2[C@@H]1O[C@H](CO)[C@H](O)[C@H]1O,Potency,[13],inactive
same,Potency,[14],inactive
same,outcome,[17],inactive
same,outcome,[16],inactive
CNc1ncnc2c1ncn2[C@@H]1O[C@H](CO)[C@H](O)[C@H]1O,Potency,[13],inactive
same,Potency,[14],inactive
same,Potency,[15],inactive
CC(N)=NCCCC(N)C(=O)O (configuration not stated),Potency,[13],inactive
same,Potency,[14],inactive
same,Potency,[15],inactive
same,outcome,[17],inactive
same,outcome,[16],inactive
CN1C(=O)CCC1c1cccnc1 (configuration not stated),Potency,[13],inactive
same,Potency,[14],inactive
same,outcome,[17],inactive
same,"activity, negative = inhibition",[18]; parasite line A,0.771% (inactive)
same,"activity, negative = inhibition",[18]; parasite line B,4.61% (inactive)
OC[C@H]1O[C@@H](n2cnc3c(Nc4ccccc4)ncnc32)[C@H](O)[C@H]1O,Potency,[13],inactive
same,Potency,[14],inactive
same,Potency,[15],inactive
same,outcome,[16],inactive
CN1C2CC(OC(=O)C(CO)c3ccccc3)CC1C1OC12 (configuration not stated),Potency,[13],inactive
same,outcome,[17],inactive
N=C1Sc2ccccc2C2=NCCCN12,"activity change, negative = inhibition",[2],18% [at 38 µM] (inactive)
same,Potency,[3],10 µM (active)
same,"activity, negative = inhibition",[5],-18.9% [at 38 µM] (inactive)
same,Potency,[6],inactive
same,outcome,[7],inactive
same,Potency,[8],inactive
same,Potency,[9],inactive
same,outcome,[10],inactive
same,outcome,[11],inactive
same,outcome,[12],inactive
O=C1NC(=O)[C@@H](c2c[nH]c3ccccc23)[C@H]1c1cn2c3c(cccc13)CCC2,Z-AUC,[1],-1.13 (inactive)
same,Z-AUC,[1]; [20],-0.673
same,Z-AUC,[1]; measured here: PEO4 Z-AUC,-0.711
COc1c2c(nc3ccccc13)OC(C(C)(O)CO)C2 (configuration not stated),Potency,[13],inactive
same,Potency,[14],inactive
same,Potency,[15],inactive
same,outcome,[17],inactive
same,outcome,[16],inactive
N=C(N)SCCc1cccc(CCSC(=N)N)c1,"activity change, negative = inhibition",[2],7.41% [at 38 µM] (inactive)
same,"activity, negative = inhibition",[5],0.643% [at 38 µM] (inactive)
same,Potency,[6],inactive
same,outcome,[7],inactive
same,Potency,[9],inactive
same,outcome,[10],inactive
same,outcome,[11],inactive
same,outcome,[12],inactive
same,Potency,[13],6.31 µM (active)
same,Potency,[14],2.24 µM (active)
same,Potency,[15],1 µM (active)
same,outcome,[17],inactive
same,outcome,[16],inactive
CSc1nc(N)c2ncn([C@@H]3O[C@H](COP(=O)(O)OP(=O)(O)OP(=O)(O)O)[C@H](O)[C@H]3O)c2n1,Potency,[14],12.6 µM (active)
same,Potency,[15],12.6 µM (active)
O=C1CCC2=C1C1(CCCC1)N=C(Nc1nc3ccccc3o1)N2,Potency,[19],inactive
O=[N+]([O-])c1ccc(CSc2ncnc3c2ncn3[C@@H]2O[C@H](CO)[C@H](O)[C@H]2O)cc1,Potency,[14],inactive
same,outcome,[17],inactive
CNCC[C@@H](Oc1ccc(C(F)(F)F)cc1)c1ccccc1,outcome,[16],inactive
